Measurements reported in the supplement of paper PMC10849652.
The full data set covers some 7,900 targets. This sample favours those with a hit. About 0.6% of all pairs of compound and target were hits.

Columns and labels:
Experiment in all cases: log2 fold change, soluble protein after heating vs DMSO (PISA); higher = thermal stabilisation; K562 cells, 10 uM, 30 min; active = over 0.2 and 3.5 SD of the protein, either way, in both replicates (recomputed)
erlotinib = compound: C#Cc1cccc(Nc2ncnc3cc(OCCOC)c(OCCOC)cc23)c1 [erlotinib]
Summary of the method: (§1)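 Aliquots of K562 cells (2×10^6 cells/mL) treated with 10 μM compound for 30 min were heated for 3 min over 48°C-58°C. After pooling and extraction in PBS with 0.5% NP-40 at 4°C, soluble protein from a 21,000xg, 90 min spin was quantified by TMTpro 16plex LC-MS/MS with channel sums equalised. Thermal stability is expressed against control samples, from duplicates, as a log2 fold change.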

[1] = compound: C/C(=N\NC(=O)C1=CC(=CC=C1)S(=O)(=O)N2CCOCC2)/C3=C(C=CC(=C3)Cl)O
Summary of the method: as §1

[2] = compound: C1=CC(=C(C=C1Cl)C2=NC3=NC=CN=C3C(=N2)NC4=CC=NC=C4)F
Summary of the method: as §1

[3] = compound: C1=CC(=CC=C1C2=NC3=C(N2)C=C(C=C3)C(=O)N)OC4=CC=C(C=C4)Cl
Summary of the method: as §1

[4] = compound: C1=CC2=C(C=CC(=C2)/C=C\3/C(=O)NC(=NCC4=CC=CS4)S3)N=C1
Summary of the method: as §1

[5] = compound: C1=CC2=NC=CN=C2C=C1/C=C/3\C(=O)NC(=O)S3
Summary of the method: as §1

[6] = compound: C1=CC=C(C=C1)C2=NC(=C(N2)C3=CC=NC=C3)C4=CC(=C(C=C4)Cl)O
Summary of the method: as §1

[7] = compound: C1=CC=C2C(=C1)C3=NNC4=CC=CC(=C43)C2=O
Summary of the method: as §1

[8] = compound: C1CCN(C1)C(=O)NC2=CC=CC(=C2)NC3=NC=C(C(=N3)NCCC4=CN=CN4)Br
Summary of the method: as §1

[9] = compound: C1CN(CCC1(CC2=CC=C(C=C2)Cl)N)C3=NC=NC4=C3C=CN4
Summary of the method: as §1

IRAK-1-4 Inhibitor I = compound: C1COCCN1CCN2C3=CC=CC=C3N=C2NC(=O)C4=CC(=CC=C4)[N+](=O)[O-] [IRAK-1-4 Inhibitor I]
Summary of the method: as §1

ibrutinib = compound: C=CC(=O)N1CCC[C@@H](n2nc(-c3ccc(Oc4ccccc4)cc3)c3c(N)ncnc32)C1 [ibrutinib]
Summary of the method: as §1

[10] = compound: CC(=O)c1cnc2ccc(-c3cc(Cl)c(O)c(Cl)c3)nc2c1N[C@H]1CC[C@H](CN(C)C)CC1
Summary of the method: as §1

ralimetinib = compound: CC(C)(C)Cn1c(N)nc2ccc(-c3[nH]c(C(C)(C)C)nc3-c3ccc(F)cc3)nc21 [ralimetinib]
Summary of the method: as §1

[11] = compound: CC(C)(O)CC(=O)NCCn1ccc2ncnc(Nc3ccc(Oc4cccc(C(F)(F)F)c4)c(Cl)c3)c21
Summary of the method: as §1

[12] = compound: CC(C)C1=C2N=C(C=C(N2N=C1)NCC3=CC=CC=C3)NCCCCCCN
Summary of the method: as §1

[13] = compound: CC(C)C[C@@H](C=O)NC(=O)[C@H](CC(C)C)NC(=O)[C@H](CC(C)C)NC(=O)OCc1ccccc1
Summary of the method: as §1

pinometostat = compound: CC(C)N(C[C@H]1O[C@@H](n2cnc3c(N)ncnc32)[C@H](O)[C@@H]1O)[C@H]1C[C@@H](CCc2nc3cc(C(C)(C)C)ccc3[nH]2)C1 [pinometostat]
Summary of the method: as §1

[14] = compound: CC1=C(C(CC(=O)N1)C2=CC=C(C=C2)C(F)(F)F)C(=O)NC3=C(C=C4C(=C3)C=NN4)F
Summary of the method: as §1

[15] = compound: CC1=C(C2=C(C=C1)C(=O)C3=CC=CC=C3N2CCCN)C
Summary of the method: as §1

Measured: log2 fold change

EVC2 (UniProt Q86UK5)
UniProt Q86UK5, sequence (Q86UK5 whole entry, looked up): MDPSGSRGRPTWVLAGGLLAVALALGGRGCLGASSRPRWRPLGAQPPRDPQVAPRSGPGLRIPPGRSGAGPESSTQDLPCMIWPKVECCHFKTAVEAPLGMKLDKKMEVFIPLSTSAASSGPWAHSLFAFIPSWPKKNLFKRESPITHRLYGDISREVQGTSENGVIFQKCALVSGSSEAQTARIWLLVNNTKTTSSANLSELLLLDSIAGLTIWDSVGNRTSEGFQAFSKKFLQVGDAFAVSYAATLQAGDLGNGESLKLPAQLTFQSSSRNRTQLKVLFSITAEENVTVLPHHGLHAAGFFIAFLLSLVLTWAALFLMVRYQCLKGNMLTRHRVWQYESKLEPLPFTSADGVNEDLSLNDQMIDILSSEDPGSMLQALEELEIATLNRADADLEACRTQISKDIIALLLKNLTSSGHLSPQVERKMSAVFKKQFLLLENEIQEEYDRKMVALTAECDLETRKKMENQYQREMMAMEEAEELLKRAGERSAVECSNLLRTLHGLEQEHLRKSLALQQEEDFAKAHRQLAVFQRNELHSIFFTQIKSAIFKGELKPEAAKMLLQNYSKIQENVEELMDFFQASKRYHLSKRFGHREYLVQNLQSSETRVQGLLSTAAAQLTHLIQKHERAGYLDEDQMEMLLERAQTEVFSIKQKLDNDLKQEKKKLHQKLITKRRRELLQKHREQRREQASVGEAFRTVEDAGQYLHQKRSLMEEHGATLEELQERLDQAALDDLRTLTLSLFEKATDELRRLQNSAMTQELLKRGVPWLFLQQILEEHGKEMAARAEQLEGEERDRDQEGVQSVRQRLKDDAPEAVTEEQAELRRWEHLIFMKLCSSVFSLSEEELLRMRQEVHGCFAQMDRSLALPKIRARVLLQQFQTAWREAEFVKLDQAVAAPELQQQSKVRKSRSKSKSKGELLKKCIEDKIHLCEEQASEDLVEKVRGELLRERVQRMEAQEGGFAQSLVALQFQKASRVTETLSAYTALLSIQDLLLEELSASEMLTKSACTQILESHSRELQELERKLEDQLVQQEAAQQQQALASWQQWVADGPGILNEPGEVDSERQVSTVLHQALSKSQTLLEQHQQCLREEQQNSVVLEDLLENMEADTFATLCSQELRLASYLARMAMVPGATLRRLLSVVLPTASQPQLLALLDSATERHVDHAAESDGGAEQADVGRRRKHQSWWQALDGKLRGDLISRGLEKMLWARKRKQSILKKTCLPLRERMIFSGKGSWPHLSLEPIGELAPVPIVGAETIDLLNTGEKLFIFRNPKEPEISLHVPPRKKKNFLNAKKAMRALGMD
inactive: erlotinib -0.01 | [1] -0.044 | [2] -0.013 | [3] -0.035 | [4] -0.069 | [5] -0.019 | [6] -0.002 | [7] 0.061 | [8] -0.042 | [9] -0.117 | IRAK-1-4 Inhibitor I 0.052 | ibrutinib 0.032 | [10] -0.061 | ralimetinib -0.15 | [11] 0.038 | [12] 0.064 | [13] 0.038 | pinometostat -0.011 | [14] 0.091 | [15] -0.014

DHRS1 (UniProt Q96LJ7)
UniProt Q96LJ7, sequence (Q96LJ7 whole entry, looked up): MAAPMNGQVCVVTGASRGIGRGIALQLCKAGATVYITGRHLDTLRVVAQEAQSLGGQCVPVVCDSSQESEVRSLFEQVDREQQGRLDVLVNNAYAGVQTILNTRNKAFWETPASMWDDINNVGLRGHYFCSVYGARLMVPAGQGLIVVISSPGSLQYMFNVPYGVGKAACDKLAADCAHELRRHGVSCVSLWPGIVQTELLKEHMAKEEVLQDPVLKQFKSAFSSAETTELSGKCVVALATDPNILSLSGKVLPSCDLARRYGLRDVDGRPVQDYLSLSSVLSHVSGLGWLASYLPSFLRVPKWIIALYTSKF
inactive: erlotinib -0.045 | [2] -0.02 | [3] -0.105 | [4] 0.353 | [5] -0.034 | [7] -0.163 | [8] -0.163 | [9] -0.021 | IRAK-1-4 Inhibitor I 0.037 | ibrutinib 0.105 | [10] 0.045 | ralimetinib 0.014 | [11] 0 | [12] 0.614 | [13] 0.21 | pinometostat -0.087 | [14] 0.003 | [15] 0.071
active: [1] 0.995 | [6] 0.813

DTWD1 (UniProt Q8N5C7)
inactive: erlotinib 0.072 | [1] 0.007 | [2] 0.002 | [3] -0.122 | [4] 0.018 | [5] 0.017 | [6] -0.039 | [7] 0.023 | [8] 0.016 | [9] 0.044 | IRAK-1-4 Inhibitor I 0.043 | ibrutinib 0.014 | [10] 0.076 | ralimetinib 0 | [11] -0.022 | [12] 0.161 | [13] -0.021 | pinometostat -0.026 | [14] -0.109 | [15] 0.136

DIP2A (UniProt Q14689)
UniProt Q14689, sequence (Q14689 whole entry, looked up): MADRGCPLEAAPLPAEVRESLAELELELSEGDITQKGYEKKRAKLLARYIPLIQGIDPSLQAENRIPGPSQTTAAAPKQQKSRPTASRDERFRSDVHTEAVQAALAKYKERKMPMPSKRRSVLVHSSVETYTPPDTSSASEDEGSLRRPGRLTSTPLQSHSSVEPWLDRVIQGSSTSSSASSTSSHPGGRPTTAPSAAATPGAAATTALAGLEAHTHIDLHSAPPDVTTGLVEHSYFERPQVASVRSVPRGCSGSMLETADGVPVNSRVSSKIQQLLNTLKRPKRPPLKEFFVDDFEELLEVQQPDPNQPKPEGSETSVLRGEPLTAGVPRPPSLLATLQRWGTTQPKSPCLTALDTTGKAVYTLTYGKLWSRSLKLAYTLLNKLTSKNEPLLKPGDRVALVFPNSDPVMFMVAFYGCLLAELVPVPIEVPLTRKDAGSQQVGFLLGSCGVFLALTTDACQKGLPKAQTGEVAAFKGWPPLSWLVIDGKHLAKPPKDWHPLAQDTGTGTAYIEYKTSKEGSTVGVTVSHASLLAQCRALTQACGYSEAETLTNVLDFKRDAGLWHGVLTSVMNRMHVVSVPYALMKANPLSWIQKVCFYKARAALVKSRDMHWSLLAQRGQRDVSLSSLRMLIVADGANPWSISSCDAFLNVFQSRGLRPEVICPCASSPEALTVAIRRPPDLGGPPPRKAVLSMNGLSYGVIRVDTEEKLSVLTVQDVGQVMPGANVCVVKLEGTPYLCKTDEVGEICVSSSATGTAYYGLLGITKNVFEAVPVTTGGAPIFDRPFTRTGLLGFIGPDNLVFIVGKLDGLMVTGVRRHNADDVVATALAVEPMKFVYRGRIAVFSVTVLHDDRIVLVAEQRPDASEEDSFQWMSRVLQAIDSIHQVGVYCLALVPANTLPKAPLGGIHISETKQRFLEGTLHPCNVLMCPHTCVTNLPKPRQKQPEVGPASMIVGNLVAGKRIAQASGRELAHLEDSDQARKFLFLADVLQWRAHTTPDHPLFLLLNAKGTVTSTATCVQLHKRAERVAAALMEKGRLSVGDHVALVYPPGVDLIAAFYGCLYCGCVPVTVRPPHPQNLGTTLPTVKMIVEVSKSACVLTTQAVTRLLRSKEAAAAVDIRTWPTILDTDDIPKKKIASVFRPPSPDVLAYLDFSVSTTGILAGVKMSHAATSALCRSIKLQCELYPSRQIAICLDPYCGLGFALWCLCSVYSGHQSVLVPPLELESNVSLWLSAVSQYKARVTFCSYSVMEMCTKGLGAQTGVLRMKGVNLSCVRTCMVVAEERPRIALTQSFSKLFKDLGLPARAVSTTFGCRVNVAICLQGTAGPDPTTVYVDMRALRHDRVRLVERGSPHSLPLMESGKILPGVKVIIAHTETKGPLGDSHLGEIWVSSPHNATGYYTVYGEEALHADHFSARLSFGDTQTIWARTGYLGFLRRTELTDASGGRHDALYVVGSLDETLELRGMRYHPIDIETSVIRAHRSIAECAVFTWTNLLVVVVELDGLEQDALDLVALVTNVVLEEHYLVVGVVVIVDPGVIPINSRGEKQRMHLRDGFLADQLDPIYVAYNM
inactive: erlotinib -0.002 | [1] 0.07 | [2] 0.055 | [3] 0.103 | [4] -0.145 | [5] 0.076 | [6] 0.037 | [7] 0.043 | [8] 0.03 | [9] 0.053 | IRAK-1-4 Inhibitor I -0.036 | ibrutinib 0.053 | [10] -0.06 | ralimetinib 0.102 | [11] 0.003 | [12] -0.023 | [13] 0.118 | pinometostat 0.064 | [14] 0.084 | [15] 0.018

DAB2 (UniProt P98082)
inactive: erlotinib 0.107 | [1] 0.112 | [2] 0.01 | [3] -0.035 | [4] 0.037 | [5] 0.008 | [6] 0.002 | [7] 0.019 | [8] -0.156 | [9] -0.006 | IRAK-1-4 Inhibitor I -0.009 | ibrutinib 0.004 | [10] -0.093 | ralimetinib 0.082 | [11] -0.119 | [12] -0.02 | [13] 0.138 | pinometostat 0.049 | [14] -0.031 | [15] -0.075

ETNK1 (UniProt Q9HBU6)
UniProt Q9HBU6, sequence (Q9HBU6 whole entry, looked up): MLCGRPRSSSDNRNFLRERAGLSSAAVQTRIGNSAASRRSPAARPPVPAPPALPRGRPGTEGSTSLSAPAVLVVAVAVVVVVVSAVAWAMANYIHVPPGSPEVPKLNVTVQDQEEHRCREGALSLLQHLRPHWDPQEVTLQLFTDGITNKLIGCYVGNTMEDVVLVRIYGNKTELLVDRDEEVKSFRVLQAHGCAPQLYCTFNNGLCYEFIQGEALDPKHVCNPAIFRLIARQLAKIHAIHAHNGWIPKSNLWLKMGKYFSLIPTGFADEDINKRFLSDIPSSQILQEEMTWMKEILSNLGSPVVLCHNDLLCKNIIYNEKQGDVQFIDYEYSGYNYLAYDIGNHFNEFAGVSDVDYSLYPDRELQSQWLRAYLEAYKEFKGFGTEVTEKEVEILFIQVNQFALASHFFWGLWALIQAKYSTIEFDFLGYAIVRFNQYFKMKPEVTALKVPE
inactive: erlotinib 0.004 | [1] 0.128 | [2] 0.244 | [3] -0.001 | [4] -0.126 | [5] 0.035 | [6] 0.037 | [7] 0.028 | [8] -0.033 | [9] -0.119 | IRAK-1-4 Inhibitor I 0.035 | ibrutinib -0.05 | [10] 0.044 | ralimetinib -0.017 | [11] -0.205 | [12] 0.087 | [13] 0.043 | pinometostat 0.019 | [14] -0.015 | [15] 0.079

DYRK1A isoform 2 (UniProt Q13627)
inactive: erlotinib 0.034 | [1] 0.039 | [2] -0.058 | [3] 0.019 | [4] -0.095 | [5] -0.173 | [6] -0.027 | [7] -0.064 | [8] -0.093 | [9] -0.067 | IRAK-1-4 Inhibitor I -0.001 | ibrutinib -0.009 | ralimetinib -0.046 | [11] -0.042 | [12] -0.254 | [13] 0.064 | pinometostat 0.055 | [14] -0.014 | [15] 0.144
active: [10] -0.358

DNAJC19 (UniProt Q96DA6)
UniProt Q96DA6, sequence (Q96DA6 whole entry, looked up): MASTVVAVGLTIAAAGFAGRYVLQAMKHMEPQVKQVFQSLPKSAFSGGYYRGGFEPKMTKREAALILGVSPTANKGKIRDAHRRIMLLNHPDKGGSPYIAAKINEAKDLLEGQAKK
inactive: erlotinib -0.009 | [1] 0.014 | [2] 0.055 | [3] 0.001 | [4] -0.005 | [5] 0.04 | [6] 0.052 | [7] -0.022 | [8] -0.012 | [9] 0.016 | IRAK-1-4 Inhibitor I 0.045 | ibrutinib 0.024 | [10] 0.038 | ralimetinib 0.029 | [11] -0.054 | [12] -0.153 | [13] -0.006 | pinometostat -0.013 | [14] 0.016 | [15] 0.023

EFL1 (UniProt Q7Z2Z2)
inactive: erlotinib 0 | [1] 0.051 | [2] 0.027 | [3] 0.002 | [4] 0.013 | [5] 0.002 | [6] 0.053 | [7] 0.043 | [8] 0.027 | [9] 0.013 | IRAK-1-4 Inhibitor I 0.016 | ibrutinib -0.019 | [10] -0.039 | ralimetinib -0.004 | [11] -0.069 | [12] -0.103 | [13] 0.03 | pinometostat 0.005 | [14] -0.009 | [15] -0.058

DIAPH1 (UniProt O60610)
UniProt O60610, sequence (O60610 whole entry, looked up): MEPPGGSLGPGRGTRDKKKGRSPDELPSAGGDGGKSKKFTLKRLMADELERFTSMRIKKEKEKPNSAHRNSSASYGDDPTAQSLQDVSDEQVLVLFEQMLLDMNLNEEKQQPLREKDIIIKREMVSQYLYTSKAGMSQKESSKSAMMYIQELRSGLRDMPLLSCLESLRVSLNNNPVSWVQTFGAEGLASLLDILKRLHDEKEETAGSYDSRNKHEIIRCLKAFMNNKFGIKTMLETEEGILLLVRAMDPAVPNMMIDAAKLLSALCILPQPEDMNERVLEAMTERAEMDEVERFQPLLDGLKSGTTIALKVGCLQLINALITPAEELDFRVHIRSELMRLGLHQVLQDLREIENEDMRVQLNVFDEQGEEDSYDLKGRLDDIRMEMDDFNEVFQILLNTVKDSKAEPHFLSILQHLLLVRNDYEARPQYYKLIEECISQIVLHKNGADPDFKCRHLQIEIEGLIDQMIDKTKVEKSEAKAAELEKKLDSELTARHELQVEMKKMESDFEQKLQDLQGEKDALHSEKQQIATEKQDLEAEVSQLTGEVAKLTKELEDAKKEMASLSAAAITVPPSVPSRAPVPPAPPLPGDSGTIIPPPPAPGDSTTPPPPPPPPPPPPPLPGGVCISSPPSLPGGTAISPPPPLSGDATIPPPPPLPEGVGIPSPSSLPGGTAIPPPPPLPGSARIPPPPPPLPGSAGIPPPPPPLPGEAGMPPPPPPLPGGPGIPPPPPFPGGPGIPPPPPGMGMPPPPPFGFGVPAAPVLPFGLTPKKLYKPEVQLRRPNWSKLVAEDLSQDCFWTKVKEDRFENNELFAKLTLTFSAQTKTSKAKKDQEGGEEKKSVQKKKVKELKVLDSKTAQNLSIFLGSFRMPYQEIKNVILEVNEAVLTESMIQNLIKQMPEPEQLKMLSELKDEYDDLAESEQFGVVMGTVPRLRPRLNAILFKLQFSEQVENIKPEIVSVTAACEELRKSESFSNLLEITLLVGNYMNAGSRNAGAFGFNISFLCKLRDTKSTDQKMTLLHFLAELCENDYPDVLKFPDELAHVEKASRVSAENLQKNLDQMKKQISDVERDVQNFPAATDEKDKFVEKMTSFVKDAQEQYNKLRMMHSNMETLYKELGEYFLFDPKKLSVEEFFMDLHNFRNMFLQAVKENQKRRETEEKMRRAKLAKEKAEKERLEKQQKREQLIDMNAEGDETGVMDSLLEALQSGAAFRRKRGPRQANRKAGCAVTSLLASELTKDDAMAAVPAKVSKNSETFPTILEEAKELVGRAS
active: [12] -0.373
inactive: erlotinib 0.072 | [1] 0.058 | [2] -0.109 | [3] -0.037 | [4] 0.031 | [5] 0.04 | [6] 0.067 | [7] 0.006 | [8] -0.072 | [9] -0.235 | IRAK-1-4 Inhibitor I -0.128 | ibrutinib -0.061 | [10] 0.072 | ralimetinib 0.168 | [11] 0 | [13] 0.07 | pinometostat 0.213 | [14] -0.017 | [15] -0.08

DPYSL2 (UniProt Q16555)
inactive: erlotinib -0.02 | [1] -0.104 | [2] 0.099 | [3] 0.072 | [4] 0.074 | [5] 0.003 | [7] 0.055 | [8] -0.044 | [9] 0.14 | IRAK-1-4 Inhibitor I -0.003 | ibrutinib 0.092 | [10] 0.024 | [11] 0.092 | [12] 0.066 | pinometostat 0.009 | [14] -0.007 | [15] 0.01

DEGS1 (UniProt O15121)
inactive: erlotinib -0.075 | [1] 0.076 | [2] -0.113 | [3] 0.145 | [4] 0.049 | [5] -0.003 | [7] -0.096 | [8] -0.245 | [9] 0.32 | ibrutinib 0.049 | [10] 0.066 | [11] 0.013 | [12] 0.074 | [14] -0.118 | [15] 0.197
